Bioassay records: PubChem, National Center for Advancing Translational Sciences (NCATS)
This is a sample that favours compounds with a hit; in the whole collection about 2.9% have one here.
PI5P4Ka inh: qHTS for Inhibitors of phosphatidylinositol 5-phosphate 4-kinase (PI5P4K) | Phosphatidylinositol 5-phosphate 4-kinase type-2 alpha (Homo sapiens), P48426 | PI5P4Kalpha enzyme, ADP-Glo luminescence, 60 min; stronger effect = lower value | max response, % | 330,000 compounds, 1.2% hits; active means max response of -50% or lower; inconclusive means between -30% and -50%; inactive means -30% or higher; further: value at the top dose of about 77 µM; on the % scale 0 is the no-effect control and ±100 the full control effect
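qHTS, 1536-well: enzyme/substrate mix, compound by pin tool, 5 microM ATP final; RT 60 min; ADP-Glo reagents 1 (45 min) then 2 (30 min); luminescence.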
ALOX12 inh: Primary qHTS assay for inhibitors of human arachidonate 12S-lipoxygenase (ALOX12): Round 2 | Polyunsaturated fatty acid lipoxygenase ALOX12 (Homo sapiens), P18054 | purified 12hLO, xylenol orange hydroperoxide absorbance | Potency, µM (doses to about 108 µM), for the others: at the top dose activity change, negative = inhibition, actives largely listed as inhibitors | 580,000 compounds, 1.1% hits; further: potency means the concentration at half of the fitted maximal effect; on the % scale 0 is the no-effect control and ±100 the full control effect
Target sequence (P18054 whole entry, looked up): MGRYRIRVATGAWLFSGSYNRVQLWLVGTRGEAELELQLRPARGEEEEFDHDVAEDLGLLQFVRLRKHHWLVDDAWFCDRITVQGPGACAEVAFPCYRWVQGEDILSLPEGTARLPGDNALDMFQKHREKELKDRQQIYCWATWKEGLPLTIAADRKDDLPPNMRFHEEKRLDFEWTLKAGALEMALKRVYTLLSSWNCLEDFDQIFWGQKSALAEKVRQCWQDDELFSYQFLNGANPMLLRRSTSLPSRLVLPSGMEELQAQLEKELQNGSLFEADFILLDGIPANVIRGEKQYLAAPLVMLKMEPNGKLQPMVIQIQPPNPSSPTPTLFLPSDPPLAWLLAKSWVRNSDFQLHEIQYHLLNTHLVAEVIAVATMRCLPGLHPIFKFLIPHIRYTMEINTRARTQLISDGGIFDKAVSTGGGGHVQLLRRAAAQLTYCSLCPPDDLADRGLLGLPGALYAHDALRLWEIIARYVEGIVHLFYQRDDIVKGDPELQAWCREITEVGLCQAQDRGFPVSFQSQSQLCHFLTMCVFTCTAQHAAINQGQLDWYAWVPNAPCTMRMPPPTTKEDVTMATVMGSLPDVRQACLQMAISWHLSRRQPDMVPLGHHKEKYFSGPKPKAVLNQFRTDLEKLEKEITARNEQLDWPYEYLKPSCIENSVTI
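Hydroperoxide product was detected by ferrous iron/xylenol orange as the 573 to 405 nm absorbance ratio. Arachidonic acid at 40 uM (final) was turned over for 30 min at room temperature by 150 nM human 12hLO, pH 7.0 Hepes buffer, after 15 min compound preincubation.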
Pol beta inh: qHTS Assay for Inhibitors of DNA Polymerase Beta; Potency, µM (highest dose often 114 µM), without a hit: at the top dose activity change, negative = inhibition, actives largely listed as inhibitors; AID 485314, 2010; P06746; Pol beta primer extension/strand displacement, fluorescence kinetic; 340,000 compounds, 1.3% hits; further: potency means the concentration at half of the fitted maximal effect; on the % scale 0 is the no-effect control and ±100 the full control effect
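10 nM enzyme + cpd, 15 min RT; start with substrate 50 nM final; read 0 min and after 10 min RT. Corrected, normalized data; 4-parameter Hill curve fit.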
Pol eta inh-1: qHTS for Inhibitors of Polymerase Eta. DNA polymerase eta (Homo sapiens), Q9Y253. recombinant Pol eta, fluorescent DNA replication assay. Potency, µM (highest dose often 114 µM), for the others: top-dose activity change, negative = inhibition, hits mostly inhibitors. 390,000 compounds, 1.2% hits; further: potency means the concentration at half of the fitted maximal effect; on the % scale 0 is the no-effect control and ±100 the full control effect
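Pol eta (10 nM) was preincubated with compounds for 15 min at room temperature, after which fluorescent replication substrate (50 nM final) was added to start the reaction. Fluorescence was read kinetically at 0 and 10 min.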
Pol kappa inh-1: qHTS for Inhibitors of Polymerase Kappa. DNA polymerase kappa (Homo sapiens), Q9UBT6. purified Pol kappa, fluorescent DNA synthesis assay, 10 min. Potency, µM (top dose mostly 107 µM), for the others: at the top dose activity, negative = inhibition, actives largely listed as inhibitors. 400,000 compounds, 0.53% hits; further: potency means the concentration at half of the fitted maximal effect; on the % scale 0 is the no-effect control and ±100 the full control effect
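10 nM Pol kappa preincubated 15 min at room temperature with compounds, then reaction started with substrate at 50 nM final. Fluorescence read kinetically at 0 and 10 min; buffer-only wells served as negative control.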
Pol iota inh: qHTS for Inhibitors of Polymerase Iota; DNA polymerase iota (Homo sapiens), Q9UNA4; Pol iota fluorescent replication assay, 10 min; Potency, µM (series often up to 115 µM), inactives show top-dose activity, negative = inhibition, actives largely listed as inhibitors; 390,000 compounds, 1% hits; AID 588590, 2011; further: potency means the concentration at half of the fitted maximal effect
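Pol iota at 10 nM preincubated 15 min with compounds at room temperature; reaction started with fluorescent substrate, 50 nM final. Fluorescence read kinetically at 0 and 10 min; buffer-only wells as negative control.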
PGK validate: qHTS for inhibitors of Phosphogylcerate Kinase: Hit Validation Screen | shares compounds with Pol kappa inh-1 | TbPGK coupled GAPDH assay, Kinase-Glo luminescence | Potency, µM (doses to about 57.5 µM), for inactives: at the highest dose activity change, negative = inhibition, most hits filed as inhibitors | 500 compounds, 79% hits | AID 686980, 2013; further: potency means the concentration at half of the fitted maximal effect; on the % scale 0 is the no-effect control and ±100 the full control effect; nearly all actives have a fitted effect of over 65% in size
Pol iota confirm: qHTS for Inhibitors of Polymerase Iota: Confirmatory Assay for Cherry-picked Compounds. shares compounds with Pol kappa inh-1. Pol iota primer extension, TAMRA/BHQ fluorescence. Potency, µM, most hits filed as inhibitors. 1,500 compounds, 77% hits. AID 720496, 2013; further: potency means the concentration at half of the fitted maximal effect
GALK confirm: Confirmation Assay for Inhibitors of Human Galactokinase (GALK). purified GALK, Kinase-Glo ATP depletion luminescence. 150 compounds, 70% hits. Potency, µM (series often up to 115 µM), for the others: top-dose activity, negative = inhibition, actives largely listed as inhibitors. shares compounds with Pol eta inh-1. AID 2015, 2009
GALK redox cs: Confirmatory Assay for Inhibitors of Human Galactokinase (GALK): Phenol-HRP redox assay counterscreen; Potency, µM (doses to about 115 µM), for the others: at the top dose activity change, negative = H2O2 signal, most hits filed as inhibitors; AID 2035, 2009; shares compounds with Pol eta inh-1; 150 compounds, 40% hits; Phenol red-HRP H2O2 redox cycling, absorbance 600 nm
HEK293 tox: Secondary Assay for Inhibitors of Human Galactokinase (GALK): HEK-293 Cell Viability Assay | shares compounds with Pol eta inh-1 | HEK-293 viability, ATP luminescence (CellTiter-Glo), 24/48 h | Potency, µM (titrated, usually from 46.1 µM), without a hit: top-dose activity change, negative = cytotoxicity, most hits filed as inhibitors | 170 compounds, 10% hits; further: potency means the concentration at half of the fitted maximal effect; on the % scale 0 is the no-effect control and ±100 the full control effect
Pol kappa inh-2: qHTS for Inhibitors of Polymerase Kappa: Confirmatory Assay for Cherry-picked Compounds; shares compounds with Pol eta inh-1; 920 compounds, 76% hits; AID 720501, 2013; Potency, µM, hits mostly inhibitors; purified Pol-kappa, fluorescent strand-displacement substrate; further: potency means the concentration at half of the fitted maximal effect
Pol eta inh-2: qHTS for Inhibitors of Polymerase Eta: Confirmatory Assay for Cherry-picked Compounds | shares compounds with Pol eta inh-1 | Pol eta primer extension, TAMRA/BHQ fluorescence, 10 min | Potency, µM, usual class: inhibitors | 2,600 compounds, 64% hits; further: potency means the concentration at half of the fitted maximal effect
Starred values were filed as active, the others as inactive; ? = inconclusive; nt = no result shown; [ ] = dose if it differs, or a comment. Unless noted, the call rests on the fitted dose curve; in most records, active means well fitted curve in the direction sought with a large enough effect; inconclusive means small, poorly fitted or top-dose-only effect, or another doubt; inactive means no such curve, though single readings can be large; an effect the other way counts as inactive or inconclusive.

SMILES | PI5P4Ka inh | ALOX12 inh | Pol beta inh | Pol eta inh-1 | Pol kappa inh-1 | Pol iota inh | Pol iota confirm | Pol eta inh-2 | others
Cc1c(Cl)cccc1NC(=O)C(C)NS(=O)(=O)c1ccc2c(c1)CCN2C(=O)N1CCCC1 (centres undefined) | nt | 3.0% | nt | nt | nt | nt | nt | nt
NS(=O)(=O)c1ccc(CCNC(=O)CCS(=O)(=O)c2ccc(Br)cc2)cc1 | -14.4 | -9.7% | 28.2µM* | 20µM* | -1.5% | 2.0% | 37.7* | 42.6*
COc1ccc(C(C)=O)cc1COC(=O)c1cccc(Br)c1 | nt | 26.5% | nt | nt | nt | nt | nt | nt
CNC(=O)c1ccc(-c2nc(CN3CCN(C(=O)Nc4ccc(C(=O)OC)cc4)CC3)c(C)o2)cc1 | nt | 10.7% | nt | nt | nt | nt | nt | nt
Cc1ccc2c(nc3s/c(=C\c4ccc(-c5ccccc5C(=O)O)o4)c(=O)n32)c1C | ? | ? | 20µM* | 10µM* | ? | 14.5% | 75.2* | 16.9* | Pol kappa inh-2=23.8*
COCC(=O)OC1CCn2c1nc1c2C(=O)C(C)=C(NC(C)=O)C1=O (centres undefined) | -4.4 | -27.0% | nt | 3.98µM* | -31.7% | 4.47µM* | 16.8* | 30.1*
COc1ccc(Cl)cc1NC(=O)c1cccc(-c2ccc(S(=O)(=O)N3CCCC3)cc2)c1 | nt | -9.2% | nt | nt | nt | nt | nt | nt
CCC(=O)N1c2ccccc2CC1C(=O)NCCCN1CCN(c2ccc(OC)cc2)CC1 (centres undefined) | nt | ? | -15.6% | -10.2% | -1.1%[60.1 µM] | 30.9% | nt | nt | PGK validate=-0.9%
O=c1[nH]c(=S)[nH]c2c1C(c1ccc(Br)cc1)c1c([nH]c(=S)[nH]c1=O)O2 | -75.2* | 5.01µM* | 12.6µM* | 2.24µM* | 3.98µM* | 1µM* | 2.67* | 1.69*
O=C(O)c1ccc(S(=O)(=O)/N=C2\C=C(Nc3ccccc3F)C(=O)c3ccccc32)cc1 | ? | ? | 44.7µM* | 8.91µM* | ? | 1.12µM* | 21.2* | 21.3* | GALK confirm=7.49µM*;GALK redox cs=4.21µM*;HEK293 tox=12.5µM*
O=c1oc2ccccc2cc1-c1cn2cccnc2n1 | -1.3 | -6.8% | -5.4% | 16.9% | -6.7% | 18.2% | nt | nt
CCCCOc1ccc(C(=O)N(Cc2ccco2)Cc2ccco2)cc1 | nt | 17.8µM* | 22.4µM* | 31.6µM* | -36.8% | ? | 67* | 53.6* | Pol kappa inh-2=15*
Cc1cccc(C(=O)Oc2ccc(/C=N/NC(=O)c3cc(O)cc(O)c3)cc2)c1 | -76.7* | 0.0% | 7.08µM* | 7.94µM* | 50.1µM* | 17.8µM* | 67* | 33.8* | Pol kappa inh-2=15*
CCOC(=O)C(C)N1C(=O)S/C(=C\c2ccc(-c3ccccc3C(=O)O)o2)C1=O (centres undefined) | ? | ? | 22.4µM* | 3.16µM* | -17.2% | ? | 16.8* | 16.9* | Pol kappa inh-2=2.99*
COC(=O)C1CCN(S(=O)(=O)NCc2ccnc(Oc3ccc(OC)cc3)c2)CC1 | nt | 80.9% | nt | nt | nt | nt | nt | nt
c1csc(-c2nc3nccc(-c4cc5ccccc5o4)n3n2)c1 | nt | 6.9% | nt | nt | nt | nt | nt | nt
Cc1ccc(S(=O)(=O)CCCS(=O)(=O)c2ccc(C)cc2)cc1 | 1.8 | -23.1% | 18.4% | 5.8% | -12.5% | 40.7% | nt | nt
COc1ccc(CNC(=O)COC(=O)c2ccc(S(=O)(=O)NCc3ccco3)cc2)cc1 | -22.8 | 5.3% | nt | 31.6µM* | ? | 50.1µM* | ? | 67.5*
CCNC(=S)NNC(=O)c1cccc(C)c1 | nt | 36.7% | nt | nt | nt | nt | nt | nt
O=C(CC1CCCC1)NCc1ccncc1 | nt | 42.3% | nt | nt | nt | nt | nt | nt
Cc1ccc(C)c(OCCn2cnc3c2c(=O)n(C)c(=O)n3C)c1 | nt | 4.5% | nt | nt | nt | nt | nt | nt
CCc1ccc(Nc2n[n+](-c3ccccc3)c(/C=C/c3ccccc3)s2)cc1 | nt | nt | 28.6% | nt | nt | nt | nt | nt
O=C1C=CC(=O)c2c(O)c(N3CCN(CCO)CC3)c(Cl)c(O)c21 | ? | ? | nt | 1.78µM* | 22.4µM* | 5.62µM* | 3.36* | 16.9* | Pol kappa inh-2=16.8*
O=C1NC(=S)S/C1=C\C=C\c1ccc([N+](=O)[O-])o1 | -95.8* | ? | ? | 2.24µM* | 10µM* | 2.24µM* | 2.67* | 4.78* | PGK validate=2.59µM*;Pol kappa inh-2=4.74*
COc1ccc(S(=O)(=O)N2CCN(C(=O)/C=C/c3ccco3)CC2)cc1 | ? | ? | nt | 50.1µM* | ? | 22.4µM* | 67* | 75.7* | Pol kappa inh-2=67*
O=C(O)c1cccc(-n2cccc2/C=C2/NC(=O)N(c3ccc(Cl)cc3)C2=O)c1 | -98.0* | 7.94µM* | 0.355µM* | 0.708µM* | 1.58µM* | ? | 0.752* | 1.35* | PGK validate=0.259µM*
O=C(O)C(Cc1ccccc1)N1C(=O)/C(=C/C=C/c2ccco2)SC1=S (centres undefined) | -98.8* | 5.62µM* | 1.58µM* | 1.41µM* | 3.16µM* | 1.12µM* | 2.99* | 3.38* | PGK validate=5.8µM*
Cc1nnsc1S(=O)c1ccc(Cl)cc1 (centres undefined) | -2.5 | 0.0% | 11.7% | -2.9% | -14.6% | -25.9% | nt | nt
